Inconclusive results are not listed. A call without a number means that no potency is given here. Activity calls are given as the source filed them. The call rests on the fitted dose curve; in most records, active means well fitted curve in the direction sought with a large enough effect; inconclusive means small, poorly fitted or top-dose-only effect, or another doubt; inactive means no such curve, though single readings can be large; an effect the other way counts as inactive or inconclusive.

The first assay addresses Aldehyde dehydrogenase, mitochondrial (Homo sapiens) (UniProt P05091). As to the kind of experiment: qHTS for Inhibitors of the Aldehyde Dehydrogenase Family (ALDH2) Primary screen (AID 2061308). Further: nearly all actives have a fitted effect of over 55% in size. Particulars: ALDH2 enzyme inhibition qHTS, 1536-well; series mostly up to 56 µM. On the technique in general: Quantitative high-throughput screening tests each substance at several concentrations.
For `Cc1ccc(S(=O)(=O)Nc2cc(Br)ccc2C(=O)Nc2nc(-c3ccccc3)cs2)cc1`, the Potency result was “inactive”. As to `O=C(Nc1nnc(-c2ccncc2)s1)Nc1cccc2ccccc12`, the Potency result is “inactive”. Consider `FC(F)(F)c1ccccc1-c1nc(NCC23CC4CC(CC(C4)C2)C3)c2ccccc2n1`, for which the Potency result was “inactive”. On the same count and under the same terms, the same measure for `COC(=O)c1ccc(O)c2ncc(NC3CCNCC3)cc12`: “inactive”; for `Cc1ccc(OCCn2c(CCNC(=O)Cc3cccc4ccccc34)nc3ccccc32)cc1`: “inactive”.

In the case of `CO[C@H]1/C=C/[C@@](C)(O)/C=C/C(=O)O[C@H](C)[C@@H](C)CC/C=C/1C`, the Potency result is “inactive”.

For `O=C(NCCc1ccc(OCC(F)(F)F)c(OCC(F)(F)F)c1)c1cc2sccc2n1Cc1ccccc1`, the Potency result is “inactive”. Consider `O=C(OCC#CCSc1nnc(-c2cccc3ccccc23)o1)c1sc(Cl)c(Cl)c1Cl`, for which the Potency entry was “inactive”. The same measure, in the same setting: the same measure for `O=C(CN1C(=O)N/C(=C\c2cccn2-c2cccc(C(=O)O)c2)C1=O)Nc1cccc(Cl)c1`: “inactive”; for `COc1ccc(-c2nnc3n2N=C(c2ccccc2OC)CS3)cc1`: “inactive”; for `O=C(COC(=O)CNC(=O)C1CCCCC1)Nc1cc(C(F)(F)F)ccc1Cl`: “inactive”. For the compound `O=C(Nc1ccc(S(=O)(=O)Nc2ncc(-c3ccccc3)s2)cc1)c1ccc2ccccc2c1`, the Potency entry is “inactive”. Consider `N#Cc1c(-c2ccccc2)no[n+]1[O-]`, for which the Potency entry is “inactive”. Take `O=C(CNC(=O)c1ccc2cc[nH]c2c1)OC(C(=O)Nc1cc(C(F)(F)F)ccc1Cl)c1ccccc1` (configuration not stated): the Potency result is “inactive”. Take `Cc1cccc(CNc2nc(-c3ccccc3C(F)(F)F)nc3ccccc23)c1`: the Potency result was “inactive”. `O=C1C(F)N([S+](=O)([O-])c2ccc3c(c2)OCCO3)CCN1[S+](=O)([O-])c1c(F)cccc1F` (configuration not stated): the Potency result was “inactive”. In the case of `O=P(c1ccccc1)(c1ccccc1)c1cnc2ccccn12`, the Potency entry was “inactive”. `COc1ccc(C2Nc3ccccc3C(=O)N2Cc2cccnc2)cc1COc1c(C)cc(NC(C)=O)cc1C` (configuration not stated): the Potency entry was “inactive”. Turning to `N#Cc1ccccc1Nc1ncc(-c2cccc3ccccc23)o1`, the Potency result is “inactive”. For `Cc1c(P(=S)(c2ccccc2)c2ccccc2)c2ccccc2n1CCc1ccccc1`, the Potency result is “inactive”.

For the compound `NC(=O)C1CCN(c2nc(-c3cccc(F)c3)cs2)CC1`, the Potency result is “inactive”. Regarding `Cc1cc(NS(=O)(=O)CCNC(=O)Cc2ccc(Cl)c(Cl)c2)no1`, the Potency entry was “inactive”.

In the next assay the target is Retinaldehyde dehydrogenase 3 (Homo sapiens) (UniProt P47895). As to the kind of experiment: qHTS for Inhibitors of the Aldehyde Dehydrogenase Family (ALDH1A3) Primary screen (AID 2061315). Conditions: ALDH inhibition qHTS; series mostly up to 56 µM.
As for `CNc1oc(-c2cccc(Cl)c2Cl)nc1C#N`, the Potency entry was “inactive”. For the compound `COc1ccc(-c2ccc(=O)n(CC(=O)NCCc3ccccc3)n2)cc1OC`, the Potency entry is “inactive”. With `c1ccc(CNCc2nnc(-c3cc4ccccc4[nH]3)o2)cc1`, the Potency result is “inactive”.

As to `COc1cccc(C2c3c(ncn(-c4ccc(C)cc4)c3=N)Oc3ccc4ccccc4c32)c1` (configuration not stated), the Potency entry is “inactive”. For `O=C(O)Cc1cc(F)c(S(=O)(=O)N2CCN(S(=O)(=O)c3ccc4c(c3)OCCO4)CC2)cc1F`, the Potency result was “inactive”. `Cn1c2ccsc2c2cnn(Cc3ccccc3F)c(=O)c21`: the Potency result is “inactive”.

`Cc1cnc(-c2ccccc2C(C)C)nc1NCC1CCN(C2COC2)CC1`: the Potency entry was “inactive”.

Turning to `CN(CCc1cnc[nH]1)c1ncnc2ccc(-c3ccc4c(c3)OCO4)cc12`, the Potency entry was “inactive”. As to `CC(O)c1ccc(-c2ccc3ncnc(NCCc4cnc[nH]4)c3c2)o1` (configuration not stated), the Potency result was “inactive”. Take `Cc1ccc(-c2ccc(=O)n(CC(=O)NCc3ncc[nH]3)n2)cc1`: the Potency result was “inactive”. Regarding `CCN(CC)c1ccc(NC(=O)CN(C)Cc2c(O)ccc3ccccc23)cc1`, the Potency result was “inactive”.

Regarding `Cn1nnnc1Sc1ncnc2scc(-c3ccc(Cl)cc3)c12`, the Potency result is “inactive”. For `CCNC(=O)c1ccc(-c2ccc3ncnc(NCc4nc(C)cs4)c3c2)o1`, the Potency result is “inactive”. Consider `Cc1cc(-c2nnc3n2CCCCC3)c(C)n1-c1ccncc1`, for which the Potency entry is “inactive”. For `Cc1ccc(S(=O)(=O)Nc2cccc3ccc(C)nc23)cc1`, the Potency result was “inactive”. `Cc1ccc(OCCn2c(CCNC(=O)c3ccccc3C)nc3ccccc32)cc1`: the Potency result is “inactive”. With `COc1cc(-c2no[n+]([O-])c2C#N)cc(OC)c1OC`, the Potency result was “inactive”. For the compound `COc1ccccc1C(=O)N1CCc2cc(-c3nc(NC(=O)Cc4ccc5c(c4)OCO5)sc3C)ccc21`, the Potency result was “inactive”. On the same count and under the same terms, the same measure for `Cc1ccc(S(=O)(=O)Nc2cc(Br)ccc2C(=O)Nc2nc(-c3ccccc3)cs2)cc1`: “inactive”. As for `O=C(Nc1nnc(-c2ccncc2)s1)Nc1cccc2ccccc12`, the Potency entry is “inactive”. Regarding `FC(F)(F)c1ccccc1-c1nc(NCC23CC4CC(CC(C4)C2)C3)c2ccccc2n1`, the Potency result is “inactive”. As for `COC(=O)c1ccc(O)c2ncc(NC3CCNCC3)cc12`, the Potency result was “inactive”. For the compound `Cc1ccc(OCCn2c(CCNC(=O)Cc3cccc4ccccc34)nc3ccccc32)cc1`, the Potency entry is “inactive”. For `CO[C@H]1/C=C/[C@@](C)(O)/C=C/C(=O)O[C@H](C)[C@@H](C)CC/C=C/1C`, the Potency entry is “inactive”.

In the case of `O=C(NCCc1ccc(OCC(F)(F)F)c(OCC(F)(F)F)c1)c1cc2sccc2n1Cc1ccccc1`, the Potency result was “inactive”.

`O=C(OCC#CCSc1nnc(-c2cccc3ccccc23)o1)c1sc(Cl)c(Cl)c1Cl`: the Potency entry is “inactive”. For `O=C(CN1C(=O)N/C(=C\c2cccn2-c2cccc(C(=O)O)c2)C1=O)Nc1cccc(Cl)c1`, the Potency entry is “inactive”. As for `COc1ccc(-c2nnc3n2N=C(c2ccccc2OC)CS3)cc1`, the Potency entry was “inactive”. `O=C(COC(=O)CNC(=O)C1CCCCC1)Nc1cc(C(F)(F)F)ccc1Cl`: the Potency entry is “inactive”. Take `O=C(Nc1ccc(S(=O)(=O)Nc2ncc(-c3ccccc3)s2)cc1)c1ccc2ccccc2c1`: the Potency result is “inactive”. Turning to `N#Cc1c(-c2ccccc2)no[n+]1[O-]`, the Potency result was “inactive”.

With `O=C(CNC(=O)c1ccc2cc[nH]c2c1)OC(C(=O)Nc1cc(C(F)(F)F)ccc1Cl)c1ccccc1` (configuration not stated), the Potency entry was “inactive”. For the compound `Cc1cccc(CNc2nc(-c3ccccc3C(F)(F)F)nc3ccccc23)c1`, the Potency result is “inactive”. Consider `O=C1C(F)N([S+](=O)([O-])c2ccc3c(c2)OCCO3)CCN1[S+](=O)([O-])c1c(F)cccc1F` (configuration not stated), for which the Potency result was “inactive”. Still for that read-out and setting: the same measure for `O=P(c1ccccc1)(c1ccccc1)c1cnc2ccccn12`: “inactive”; for `COc1ccc(C2Nc3ccccc3C(=O)N2Cc2cccnc2)cc1COc1c(C)cc(NC(C)=O)cc1C` (configuration not stated): “inactive”. Regarding `N#Cc1ccccc1Nc1ncc(-c2cccc3ccccc23)o1`, the Potency result is “inactive”. Same read-out and setting: the same measure for `Cc1c(P(=S)(c2ccccc2)c2ccccc2)c2ccccc2n1CCc1ccccc1`: “inactive”; for `NC(=O)C1CCN(c2nc(-c3cccc(F)c3)cs2)CC1`: “inactive”; for `Cc1cc(NS(=O)(=O)CCNC(=O)Cc2ccc(Cl)c(Cl)c2)no1`: “inactive”.
